From PubChem BioAssay
Cycloheximide cs = counter-screen for Shiga toxin inhibitors: cycloheximide protein synthesis inhibition; cell reporter, cycloheximide protein synthesis inhibition counterscreen; max response, %; 300,000 compounds, 12% hits; AID 2314; in the data active means max response mostly above about 13%, no sharp cut-off; inactive means mostly below about 14%; further: read at 38.3 µM for the half of the compounds with a filed dose; 0% is about no effect
AMA1 RON2 block = inhibitors of Plasmodium falciparum AMA1-RON2 interaction | AID 720542 | 360,000 compounds, 0.2% hits | AlphaScreen AMA1-biotinylated RON2 peptide binding | Potency, µM (titrated, usually from 58.2 µM), without a hit: top-dose activity change, negative = inhibition, most hits filed as inhibitors; active means well fitted inhibition curve with a large enough effect; inconclusive means small, poorly fitted or top-dose-only effect; inactive means no such curve, though single readings can be large or run the other way;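 further: potency means the concentration at half of the fitted maximal effect; 0% = vehicle wells and -100% = peptide control; nearly all actives have a fitted effect of over 45% in size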
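AMA1 (3D7) with his tag at 25 nM final met compounds first, then biotinylated RON2 peptide at 25 nM; detection used donor plus acceptor beads, 10 µg/mL apiece, read by AlphaScreen after 30 min at room temperature.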
Shiga toxin inh = inhibitors of Shiga toxin in Vero cells | 290,000 compounds, 9.2% hits | inhibition, % at 38.7 µM | Vero cells, Shiga toxin protein synthesis inhibition reporter | AID 2315; in the data active means inhibition mostly above about 28%, no sharp cut-off; inactive means mostly below about 43%; further: 0% is about no effect
Marburg entry inh = Marburg virus entry inhibition | 300,000 compounds, 1.8% hits | Marburg virus pseudotyped entry inhibition, cell reporter | Potency, µM (doses to about 37.8 µM), inactives show at the top dose activity change, negative = inhibition, actives largely listed as inhibitors; calls by dose curve; tested in HEK293 cells; further: potency means the concentration at half of the fitted maximal effect; on the % scale 0 is the no-effect control and ±100 the full control effect
LASV entry inh = inhibitors of Lassa virus binding or cell entry; Potency, µM (titrated, usually from 37.9 µM), inactives show at the highest dose activity change, negative = inhibition, usual class: inhibitors; 300,000 compounds, 1.2% hits; Lassa virus pseudotype entry inhibition, cell reporter; calls by dose curve; tested in HEK293 cells; further: potency means the concentration at half of the fitted maximal effect; on the % scale 0 is the no-effect control and ±100 the full control effect; nearly all actives have a fitted effect of over 50% in size
* hit, by the source's call; i = inactive; ? = inconclusive; . = no result given; + = active, no number; ! = not active in a repeat; [ ] = remark or other dose. Shown is part of a subset that was picked to be rich in hits.

SMILES | Cycloheximide cs | AMA1 RON2 block | Shiga toxin inh | Marburg entry inh | LASV entry inh
CC(=O)c1cccc(Nc2nc(-c3sc(C)nc3C)cs2)c1 | 12* | 2% | 20 | ? | ?
COc1ccc(/C(C#N)=C/c2ccccn2)cc1 | 60* | 10% | 110* | . | .
Cc1ccccc1C1=NCC(=O)N(CC(=O)NCc2ccco2)c2sc3c(c21)CCCC3 | 15* | -6% | 33 | ? | ?
O=c1c2ccccc2cnn1-c1nc2ccccc2[nH]1 | -10 | 9% | -35 | 0.29µM* | 0.33µM*
Cn1cccc1C(=O)NCCc1ccccc1 | 23* | -8% | 51* | ? | ?
CCN(CC)C(=O)C(=O)N/N=C/c1cccs1 | 8 | 1% | -1 | 21% | 27%
Cc1onc(-c2ccccc2Cl)c1C(=O)Nc1ccc(Cl)cn1 | 11* | -7% | 12 | . | .
NC(=O)C1CCCN(C(=O)CCc2nnc(C3(c4ccc(Cl)cc4)CCC3)o2)C1 (stereo not given) | 2 | 1% | 11 | 12% | 3%
O=C(c1cccs1)c1coc2ccc(O)c(CN(CCO)CCO)c12 | 17* | 15% | 63* | 15% | -4%
N[C@@H](Cc1cc(I)c(O)c(I)c1)C(=O)O | -2 | -10% | -6 | -2% | 16%
COc1ccc(O[C@H]2C=C[C@@H](c3ccccc3)O[C@H]2CON=C2c3cc(OC)ccc3O[C@H](c3cccc(OC)c3)[C@H]2O)cc1 | . | . | . | ? | -31%[14.3 µM]
CN1CCCNc2nc3ccccc3nc21 | 35* | -9% | 84* | . | .
Cc1nc2ccccn2c1-c1csc(Nc2cccc(O)c2)n1 | 2 | -5% | 32 | ? | ?
COc1ccccc1N(C(=O)CCl)c1cn(C(C)=O)c2ccccc12 | 11 | 4% | 17 | . | .
Cc1ccc(CNC(=O)c2cnc3ccccc3n2)cc1 | 9 | 23% | 24 | -21%[46.1 µM] | ?
NC(=S)n1[nH]c(-c2ccc([N+](=O)[O-])cc2)c(N=Nc2cccc(Cl)c2)c1=O | 11 | 69% | -6 | ? | ?
Clc1ccc2nc(CSc3ncn[nH]3)cn2c1 | 15* | 86% | 56 | ? | 6%
COCC1CCN(C(=O)c2cc(COc3ccc4ncccc4c3)on2)CC1 | 1 | -9% | -11 | -19%[46.1 µM] | ?
COC(=O)c1sc2ccccc2c1N | 32* | -3% | 60* | . | .
CCN(C(=O)CSc1nc2ccc([N+](=O)[O-])cc2s1)c1c(N)n(Cc2ccccc2)c(=O)[nH]c1=O | . | -3% | . | . | .
COc1ccc(/C=N/Nc2cc(C)nc(-n3nc(C)cc3C)n2)cc1 | 2 | 28% | 3 | 16µM* | ?
O=C(O)CCCN=C1NC2(CCCC2)CC2=C1CCCC2 | . | . | . | 0% | .
CC(=O)c1ccc2c3c(cccc13)C(=O)N(CCc1ccccc1)C2=O | 32* | -10% | 49* | . | .
CSCCC(NC(=O)c1ccccc1)C(=O)OCC(=O)Nc1ccc(C)c(Cl)c1 (stereo not given) | 0 | -13% | 14 | 1% | -3%
CC(=O)OC(C)(C)/C=C/C(=O)[C@](C)(O)[C@H]1[C@H](O)C[C@@]2(C)[C@@H]3CC=C4[C@H](C[C@H](O)C(=O)C4(C)C)[C@]3(C)C(=O)C[C@]12C | -3 | 10% | -14 | ? | 0.29µM*
SMILES | Cycloheximide cs | AMA1 RON2 block | Shiga toxin inh | Marburg entry inh | LASV entry inh
Cc1cccc(C(=O)N2CCCC(c3nc(-c4ccc(C)o4)no3)C2)c1 (stereo not given) | 42* | -7% | 113* | ? | 25%[46.1 µM]
O=[N+]1C2=C(CCCC2)N([O-])C12CCCC2 | 2 | 45% | -3 | 0% | 17%
COc1cccc(C(=O)Nc2ccc3ccccc3c2)c1 | 40* | 13% | . | ? | ?
CN(CCc1ccccn1)c1ncnc2[nH]ncc12 | 19 | -13% | 33* | ? | -1%
O=C(CC(=O)Nc1ccc(F)cc1F)Nc1ccc(F)cc1F | 9 | -4% | -3 | . | .
O=c1c(-c2cc(-c3ccccc3)nc3c2COc2ccc(Cl)cc2-3)coc2ccccc12 | . | . | . | -3%[46.1 µM] | 7%[46.1 µM]
CC(C)CCNC(=O)c1ccc(Cl)c(N)c1 | 37* | . | 57* | . | .
CCOC(=O)c1cc(-c2ccc3c(c2)OCCO3)n[nH]1 | 48* | -10% | 61* | 5.6µM* | ?
O=C1CC(N2CCN(S(=O)(=O)c3ccccc3F)CC2)C(=O)N1c1ccccc1F (stereo not given) | . | 32µM* | . | . | .
CC12CNCC(C)(CN(C(c3ccccc3)c3ccccc3)C1)C2 | 3 | -2% | -5 | ? | 20µM*
COC(=O)N/N=C/c1cn(CCCOc2ccccc2)c2ccccc12 | 40* | -13% | 72* | 16µM* | ?
CN(CCN1CCOCC1)C(=O)c1cc(COc2ccc(F)cc2Cl)on1 | . | 0% | . | . | .
C=CCOc1ccc(/C(O)=C2\C(=O)C(=O)N(CCCN3CCOCC3)[C@H]2c2ccc(OC)cc2)cc1 | . | . | . | 15% | .
Cc1cccc(NC(=O)COc2ccccc2C(=O)NC(C)c2ccccc2)c1 (stereo not given) | 6 | 0% | -20 | ? | ?
COc1cc(OC)c2ccc(=O)oc2c1C(CCN1CCCC(C)C1)c1ccc2c(c1)OCO2 (stereo not given) | 44*! | 21% | 124*! | . | .
Cc1nc(Cl)sc1C(=O)Nc1ccc(Cl)cc1 | 25* | 5% | 71* | 6% | 15%
COc1ccc(CNC(=O)C2(C)Cc3c(-c4ccc5c(c4)OCO5)ccnc3O2)cc1OC (stereo not given) | . | -13% | . | . | .
Cc1c(O)ccc(C(=O)COc2ccc(F)cc2)c1O | 38* | 5% | i | 17% | -11%
COc1ccc(C(C)=O)cc1CC(=O)Nc1cccc(S(=O)(=O)N2CCOCC2)c1 | . | 2% | . | . | .
COc1ccccc1/C(O)=C(\C#N)c1nc2ccccc2[nH]1 | 9 | 91% | -5 | 3%[46.1 µM] | 0%
CCOc1cccc(/C=C/c2cc(C(=O)O)c3ccccc3n2)c1OC | 8 | 0% | 20 | . | .
CCOc1ccc(-c2nc(CS(=O)(=O)CC(=O)NCc3ccc(F)cc3)c(C)o2)cc1 | 12* | 4% | 20* | . | .
CSc1ccc(/C=N/n2c(C)nnc2C)cc1 | -3 | 14% | -9 | 0%[46.1 µM] | -10%
Cc1ccc(Nc2sc(C(=O)c3ccc(F)cc3)c(N)c2S(=O)(=O)c2ccc(C)cc2)cc1 | . | . | . | . | 1.1µM*
CCc1nnc(NC(=O)NC(C)(C)C)s1 | 24* | -1% | 95 | 7% | ?
COc1ccc(C(=O)Nc2nc3ccccc3s2)cc1OC | 1 | -2% | 16 | ? | ?
Cc1c2cnn(CC(=O)NCc3ccc(F)cc3)c(=O)c2c(C)n1Cc1cccc(Cl)c1 | . | . | . | ? | -1%[46.1 µM]
